In the supplement of paper PMC11001985:
Unmarked numbers belong to inactive results.

Compound: C#CCNC(=O)CCSSCCC(=O)NCCc1ccc(C=O)c(C=O)c1
Assay: lysine labeling ratio R10:1 (500 µM / 50 µM probe), SILAC-ABPP in living cells; higher = lower intrinsic lysine reactivity toward the probe, active = 2 or less
Conditions: HeLa; probe concentrations 500 vs 50 µM
Procedure, shortened: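 SILAC light and heavy living HeLa cells in PBS at room temperature were labelled with 50 µM or 500 µM of an alkyne-tagged, disulfide-linked lysine probe, with forward and reverse label swaps. Mixed lysates were clicked to biotin-azide, trypsin-digested, captured on neutravidin, DTT-released, alkylated and analysed by LC-MS/MS on a TIMS-TOF Pro. R is the filtered median high-probe/low-probe MS1 peptide ratio per lysine, then the median across forward and reverse replicates. Ratios are capped at 20.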

Chain of UniProt Q00839 (Q00839 whole entry): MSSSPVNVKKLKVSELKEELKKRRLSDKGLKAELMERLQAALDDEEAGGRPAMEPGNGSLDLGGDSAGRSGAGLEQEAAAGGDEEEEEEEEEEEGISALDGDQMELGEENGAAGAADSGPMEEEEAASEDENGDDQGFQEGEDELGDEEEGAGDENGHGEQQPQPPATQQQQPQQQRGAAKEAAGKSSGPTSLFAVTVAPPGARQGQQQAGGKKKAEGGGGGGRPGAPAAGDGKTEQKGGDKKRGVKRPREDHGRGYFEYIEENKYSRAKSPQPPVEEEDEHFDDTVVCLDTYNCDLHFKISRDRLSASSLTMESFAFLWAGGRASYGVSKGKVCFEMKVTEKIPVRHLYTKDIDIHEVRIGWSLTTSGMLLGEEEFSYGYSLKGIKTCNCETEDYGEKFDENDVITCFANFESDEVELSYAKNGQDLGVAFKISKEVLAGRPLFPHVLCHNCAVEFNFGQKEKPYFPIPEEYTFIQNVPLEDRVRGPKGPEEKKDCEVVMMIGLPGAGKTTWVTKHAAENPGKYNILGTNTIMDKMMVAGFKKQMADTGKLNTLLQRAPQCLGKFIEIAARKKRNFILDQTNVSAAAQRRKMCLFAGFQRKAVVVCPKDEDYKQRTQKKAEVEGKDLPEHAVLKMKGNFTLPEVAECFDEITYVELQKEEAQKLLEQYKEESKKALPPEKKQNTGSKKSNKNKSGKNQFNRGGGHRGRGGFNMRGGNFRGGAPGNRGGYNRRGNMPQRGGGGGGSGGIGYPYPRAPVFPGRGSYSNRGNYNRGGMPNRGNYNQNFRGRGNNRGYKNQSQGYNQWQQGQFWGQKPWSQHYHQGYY
Chain of UniProt O75369 (O75369 whole entry): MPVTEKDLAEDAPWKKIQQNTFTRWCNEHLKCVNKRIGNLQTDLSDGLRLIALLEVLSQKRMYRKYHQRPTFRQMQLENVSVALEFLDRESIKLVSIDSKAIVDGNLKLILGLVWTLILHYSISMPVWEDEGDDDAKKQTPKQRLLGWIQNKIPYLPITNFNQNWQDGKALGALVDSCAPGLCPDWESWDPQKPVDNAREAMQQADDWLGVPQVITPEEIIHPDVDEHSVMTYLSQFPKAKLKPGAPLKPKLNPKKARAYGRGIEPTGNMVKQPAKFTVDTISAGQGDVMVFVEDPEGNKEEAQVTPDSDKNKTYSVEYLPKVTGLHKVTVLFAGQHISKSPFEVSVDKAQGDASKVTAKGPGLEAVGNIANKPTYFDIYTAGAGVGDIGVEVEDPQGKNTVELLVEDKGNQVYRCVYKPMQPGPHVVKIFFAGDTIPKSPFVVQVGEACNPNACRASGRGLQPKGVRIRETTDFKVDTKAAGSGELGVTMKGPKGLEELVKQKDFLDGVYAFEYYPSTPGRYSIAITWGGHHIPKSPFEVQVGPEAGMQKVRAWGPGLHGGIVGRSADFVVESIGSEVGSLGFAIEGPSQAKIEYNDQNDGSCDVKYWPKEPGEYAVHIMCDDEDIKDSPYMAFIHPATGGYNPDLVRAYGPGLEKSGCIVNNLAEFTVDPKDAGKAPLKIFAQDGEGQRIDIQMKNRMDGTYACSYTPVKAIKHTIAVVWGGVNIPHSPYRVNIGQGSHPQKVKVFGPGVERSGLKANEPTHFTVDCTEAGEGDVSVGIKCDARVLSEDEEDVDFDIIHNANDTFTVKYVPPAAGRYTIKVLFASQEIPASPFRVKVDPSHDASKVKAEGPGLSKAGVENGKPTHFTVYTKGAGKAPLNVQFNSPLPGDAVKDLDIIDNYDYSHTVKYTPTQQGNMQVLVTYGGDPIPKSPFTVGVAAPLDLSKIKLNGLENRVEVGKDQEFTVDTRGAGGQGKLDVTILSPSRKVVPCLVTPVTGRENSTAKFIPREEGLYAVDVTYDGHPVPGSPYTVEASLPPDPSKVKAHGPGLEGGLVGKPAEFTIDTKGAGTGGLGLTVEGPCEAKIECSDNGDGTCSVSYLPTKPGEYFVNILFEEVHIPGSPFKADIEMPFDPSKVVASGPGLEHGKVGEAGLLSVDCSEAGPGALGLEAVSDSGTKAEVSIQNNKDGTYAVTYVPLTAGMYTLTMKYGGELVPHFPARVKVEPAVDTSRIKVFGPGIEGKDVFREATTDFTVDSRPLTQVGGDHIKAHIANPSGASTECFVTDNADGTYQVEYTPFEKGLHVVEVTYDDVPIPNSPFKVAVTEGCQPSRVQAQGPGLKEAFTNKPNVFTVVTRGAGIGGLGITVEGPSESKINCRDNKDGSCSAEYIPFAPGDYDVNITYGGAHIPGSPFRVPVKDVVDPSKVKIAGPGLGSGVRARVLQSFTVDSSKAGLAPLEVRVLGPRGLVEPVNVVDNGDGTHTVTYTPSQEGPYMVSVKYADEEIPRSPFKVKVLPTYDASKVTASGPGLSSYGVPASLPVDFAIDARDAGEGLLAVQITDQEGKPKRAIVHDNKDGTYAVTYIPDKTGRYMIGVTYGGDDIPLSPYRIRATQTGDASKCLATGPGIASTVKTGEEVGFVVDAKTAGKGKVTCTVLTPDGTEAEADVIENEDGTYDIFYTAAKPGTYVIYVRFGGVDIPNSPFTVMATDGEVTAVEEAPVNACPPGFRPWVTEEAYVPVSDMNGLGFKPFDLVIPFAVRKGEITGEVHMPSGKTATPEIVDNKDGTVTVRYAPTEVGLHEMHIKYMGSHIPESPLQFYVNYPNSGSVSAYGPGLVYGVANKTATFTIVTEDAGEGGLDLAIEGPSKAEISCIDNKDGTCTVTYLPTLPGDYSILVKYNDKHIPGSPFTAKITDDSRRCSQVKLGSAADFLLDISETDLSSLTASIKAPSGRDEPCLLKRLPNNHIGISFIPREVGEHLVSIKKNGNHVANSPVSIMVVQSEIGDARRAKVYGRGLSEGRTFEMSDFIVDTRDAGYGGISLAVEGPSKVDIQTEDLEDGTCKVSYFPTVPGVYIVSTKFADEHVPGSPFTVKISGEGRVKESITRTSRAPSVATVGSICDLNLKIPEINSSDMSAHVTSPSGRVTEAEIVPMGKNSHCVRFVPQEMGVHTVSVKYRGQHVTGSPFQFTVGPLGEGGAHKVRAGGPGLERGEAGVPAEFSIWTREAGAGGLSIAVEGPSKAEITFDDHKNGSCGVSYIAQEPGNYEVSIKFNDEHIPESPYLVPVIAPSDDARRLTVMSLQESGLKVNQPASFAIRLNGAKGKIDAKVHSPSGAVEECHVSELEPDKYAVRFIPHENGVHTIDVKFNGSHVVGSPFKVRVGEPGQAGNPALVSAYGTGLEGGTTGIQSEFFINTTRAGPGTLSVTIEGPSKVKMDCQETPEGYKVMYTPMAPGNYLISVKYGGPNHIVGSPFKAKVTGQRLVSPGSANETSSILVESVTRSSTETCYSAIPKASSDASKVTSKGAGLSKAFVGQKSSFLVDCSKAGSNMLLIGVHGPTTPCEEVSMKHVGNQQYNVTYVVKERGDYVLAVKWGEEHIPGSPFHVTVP
Chain of UniProt P05556 (P05556 whole entry): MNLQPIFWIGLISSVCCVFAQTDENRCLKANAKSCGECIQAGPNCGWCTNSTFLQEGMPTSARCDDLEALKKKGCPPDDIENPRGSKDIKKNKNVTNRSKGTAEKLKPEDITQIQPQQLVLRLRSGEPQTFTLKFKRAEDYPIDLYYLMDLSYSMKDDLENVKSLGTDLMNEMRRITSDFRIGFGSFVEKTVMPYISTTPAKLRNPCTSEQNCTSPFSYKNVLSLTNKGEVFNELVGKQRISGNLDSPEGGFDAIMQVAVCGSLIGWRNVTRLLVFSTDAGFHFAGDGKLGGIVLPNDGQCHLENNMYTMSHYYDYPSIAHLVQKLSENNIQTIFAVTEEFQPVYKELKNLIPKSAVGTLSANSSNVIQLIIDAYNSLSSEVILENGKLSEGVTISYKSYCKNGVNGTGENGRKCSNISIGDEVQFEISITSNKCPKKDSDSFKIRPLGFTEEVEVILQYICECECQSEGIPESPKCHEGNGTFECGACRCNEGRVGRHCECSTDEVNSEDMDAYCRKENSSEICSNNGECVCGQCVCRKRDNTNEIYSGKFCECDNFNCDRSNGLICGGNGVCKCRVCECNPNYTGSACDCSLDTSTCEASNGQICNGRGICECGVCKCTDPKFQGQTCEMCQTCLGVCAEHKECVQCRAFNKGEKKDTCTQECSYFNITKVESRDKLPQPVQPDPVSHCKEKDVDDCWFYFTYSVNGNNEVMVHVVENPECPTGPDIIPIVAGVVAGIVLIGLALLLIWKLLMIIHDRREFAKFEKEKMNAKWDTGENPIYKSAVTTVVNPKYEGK
Chain of UniProt P15151 (P15151 whole entry): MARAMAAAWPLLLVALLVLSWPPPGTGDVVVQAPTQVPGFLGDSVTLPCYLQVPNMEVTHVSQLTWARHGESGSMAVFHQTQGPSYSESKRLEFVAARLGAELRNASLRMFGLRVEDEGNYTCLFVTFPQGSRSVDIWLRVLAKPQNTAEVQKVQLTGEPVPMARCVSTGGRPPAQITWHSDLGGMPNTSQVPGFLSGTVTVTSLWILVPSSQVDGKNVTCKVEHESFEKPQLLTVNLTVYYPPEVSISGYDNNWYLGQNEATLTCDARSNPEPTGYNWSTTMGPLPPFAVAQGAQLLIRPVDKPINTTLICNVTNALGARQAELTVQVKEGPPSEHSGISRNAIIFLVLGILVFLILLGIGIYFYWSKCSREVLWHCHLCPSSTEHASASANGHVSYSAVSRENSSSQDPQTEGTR
Chain of UniProt P47756 (P47756 whole entry): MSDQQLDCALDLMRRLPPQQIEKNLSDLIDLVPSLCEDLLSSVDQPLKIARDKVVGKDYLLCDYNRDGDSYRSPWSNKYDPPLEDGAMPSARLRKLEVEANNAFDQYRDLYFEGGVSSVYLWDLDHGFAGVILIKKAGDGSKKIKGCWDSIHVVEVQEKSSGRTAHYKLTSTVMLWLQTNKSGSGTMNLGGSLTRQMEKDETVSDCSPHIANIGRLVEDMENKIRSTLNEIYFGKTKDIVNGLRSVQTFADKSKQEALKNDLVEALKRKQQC

Target | lysine labeling ratio R10:1
FN1 (lysine site: K2030) (UniProt P02751) | 0.807 (active)
UniProt P16144 (lysine site: K662) | 1.57 (active)
FLNB (lysine site: K746) (UniProt O75369) | 3.48
FBLN1 (lysine site: K649) (UniProt P23142) | 2.26
UniProt P16144 (lysine site: K219) | 4.33
UniProt Q15149 (lysine site: K3887) | 3.96
HNRNPU (lysine site: K186) (UniProt Q00839) | 4.06
LMO7 (lysine site: K305) (UniProt Q8WWI1) | 3.84
DSG2 (lysine site: K67) (UniProt Q14126) | 3.97
HNRNPU (lysine site: K31) (UniProt Q00839) | 1.72 (active)
ITGB1 (lysine site: K575) (UniProt P05556) | 3.24
UniProt P62195 (lysine site: K55) | 2.19
PRDX6 (lysine site: K63) (UniProt P30041) | 2.85
ITGA3 (lysine site: K895) (UniProt P26006) | 2.18
RPS19 (lysine site: K143) (UniProt P39019) | 1.75 (active)
SMOC1 (lysine site: K299) (UniProt Q9H4F8) | 4.95
SLC3A2 (lysine site: K245) (UniProt P08195) | 5.72
ANKH (lysine site: K127) (UniProt Q9HCJ1) | 0.684 (active)
UniProt P62273 (lysine site: K33) | 1.51 (active)
XRCC6 (lysine site: K582) (UniProt P12956) | 1.52 (active)

Target | lysine labeling ratio R10:1
TLN1 (lysine site: K138) (UniProt Q9Y490) | 1.21 (active)
CCT2 (lysine site: K522) (UniProt P78371) | 3.39
LNPEP (lysine site: K624) (UniProt Q9UIQ6) | 0.72 (active)
SUB1 (lysine site: K53) (UniProt P53999) | 9.37
PVR (lysine site: K153) (UniProt P15151) | 4.25
SEMA3C (lysine site: K731) (UniProt Q99985) | 0.505 (active)
CAPZB (lysine site: K95) (UniProt P47756) | 3.24
FLNB (lysine site: K2470) (UniProt O75369) | 1.78 (active)
ITGB1 (lysine site: K202) (UniProt P05556) | 4.2
LAMC1 (lysine site: K1566) (UniProt P11047) | 0.555 (active)
HSP90B1 (lysine site: K633) (UniProt P14625) | 3.03
CCT6A (lysine site: K251) (UniProt P40227) | 1.04 (active)
UniProt Q6ZMR3 (lysine site: K155) | 2.54
SPTAN1 (lysine site: K1274) (UniProt Q13813) | 3.51
UniProt P62269 (lysine site: K54) | 1.41 (active)
NOTCH1 (lysine site: K1607) (UniProt P46531) | 6.4
RALA (lysine site: K143) (UniProt P11233) | 2.44
UniProt Q8WXI7 (lysine site: K13246) | 5.01
UniProt Q9NYQ7 (lysine site: K548) | 1.02 (active)
CTTN (lysine site: K272) (UniProt Q14247) | 1.57 (active)
